Positions count from the first letter of the chain named. Whole data set: some 24,000 sequences, median “enrichment r” near 0.99, cut for the highest 2% near 3.7. Many of the other results were omitted from the sample, so the highest values are more common in it than they were.
T1: UNK ZnF1-3 (human, UniProt Q9C0B0 31-174)
T1 sequence: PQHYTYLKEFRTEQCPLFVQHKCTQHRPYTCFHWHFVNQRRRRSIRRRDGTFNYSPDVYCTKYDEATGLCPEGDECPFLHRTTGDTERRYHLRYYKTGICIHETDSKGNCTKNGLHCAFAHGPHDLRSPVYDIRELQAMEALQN

B1: chr17:65740002:65740003:+_ENSG00000130935_ENST00000581375|hu_hu|hu_hu_hu_mus_False|98_108 (ssRNA)
RNA: GGGAGUUCUACAGUCCGACGAUCAACCCGUUCUUGCCUGGAUGAAGAACAGGAAGAUUCAUAUUAAAAAAAAUAUAUAUCCAUCAAGUUAGGUGUGGUGGCCACACCUUUACUCCCAGCACUUUGGGAGGUGGAUCUCUGAGUCAACAGAGGAUUGAGCAUCA
B2: chr18:43483763:43483764:-_ENSMUSG00000024501_ENSMUST00000121805|mus_mus|FALSE|FALSE (ssRNA)
RNA: GGGAGUUCUACAGUCCGACGAUCUGCAGAAUCUACCUUAGUGGCCUGUCUGAUCGCAUGCAUGUAAGUGGGGGUGGGGUGGGGGUGGGGUUCAAAGAAAUUGAGAGUAUGCAAAAACAGAAACCAAAGCAAUUCAUAAAGCUACAACAGAGGAUUGAGCAUCA
B3: chr18:43483763:43483764:-_ENSMUSG00000024501_ENSMUST00000121805|mus_hu|FALSE|FALSE (ssRNA)
RNA: GGGAGUUCUACAGUCCGACGAUCGCAGACUCUUUUACCUUAGUGGCCUGUCUGAUUGCAUGCAUGUAAAUGGGGGGAGGGGAGUCAAACAAAUCAAGGCUAUGCAUAAACAGAAAACAAAGCAAUAUUCGUAAAGCUAGGCAACAACAGAGGAUUGAGCAUCA
B4: chr7:90019433:90019434:+_ENSMUSG00000057706_ENSMUST00000082237|mus_hu|mus_mus_mus_hu_True|78_98 (ssRNA)
RNA: GGGAGUUCUACAGUCCGACGAUCAAAUAAUACAGUGUCUUUGCCAUUAAGGCCAUAUAAAAAUAAAAAGAUUUAACCCAGCUACAAAAAAGUUCACUGAACUUAAAUUAAAAUACUUGUAAACAUCUUUGCAAUAUGAAAUAUCAACAGAGGAUUGAGCAUCA
B5: chr7:90019433:90019434:+_ENSMUSG00000057706_ENSMUST00000082237|mus_hu|motif|central (ssRNA)
RNA: B4 RNA with C38U, U39C, G42U, C43G, A45C, U46A, U57C, A58U, U82G, A83G
B6: chr1:10192443:10192444:+_ENSG00000130939_ENST00000377157|hu_hu|FALSE|FALSE (ssRNA)
RNA: GGGAGUUCUACAGUCCGACGAUCGACAGCCGCCAUGUAACUGAGAGCAGCCUCACGGGUUUCGCCAUUUAACAAAAUACUAUGCAGAAUCUUAAAAAGCUCUUGCCUUCCGAGCUCUAAGUAAUGCUGCAAUGAUUGGCUAACCAACAGAGGAUUGAGCAUCA
B7: chr16:2758876:2758877:+_ENSG00000167977_ENST00000301738|hu_hu|FALSE|FALSE (ssRNA)
RNA: GGGAGUUCUACAGUCCGACGAUCAAUUUUAGUGAAUUAAGUCUUAAUAUCUUUAAAUUAAAAAAACCACAAGCCUAUCUACUAUGUCAAGGUCAAAAAUCAAACAACGCUAAGCGGCCAGCAGCUCCCCAGAGAGGAUGCCCACAACAGAGGAUUGAGCAUCA
B8: 160625162_160625282_3606_3pUTR_ENSG00000136536_ENST00000259050|human|control|control (ssRNA)
RNA: GGGAGUUCUACAGUCCGACGAUCAAAACUACCACCCUUAAAUUUUAUAUUUUUGCUUUAAGACAGACAAUGCAAAGGUAACUGGCAAGAGGUGAGCAAAUGUUUUAGAACAUUUAUAUUAUUGCUUAAAAUGAGAUUUGAAAUCAACAGAGGAUUGAGCAUCA
B9: chr7:56126341:56126342:+_ENSG00000146731_ENST00000540286|hu_mus|hu_hu_hu_mus_True|8_78 (ssRNA)
RNA: GGGAGUUCUACAGUCCGACGAUCCAUGUUUCUCCUCUUGGCUCUGCGCAGAGCUACUAUGCCUUCUUUCGCAAGGGCAUCUAAGGAAAAGGGGUCAAUCCCCUUUUGAUUAAUAACGACAAAUCCUUUAUCUGAAUCACCACACAACAGAGGAUUGAGCAUCA
B10: 62932219_62936930_2744_CDS_ENSG00000061987_ENST00000546600|human|control|control (ssRNA)
RNA: GGGAGUUCUACAGUCCGACGAUCCAUAUUAACUAAACCAGUUUCUAACAAUUUGGCAACAGCAAAAAGAGAUGGUUCCUUAUUAUUUCCAUAGGCCAUAUCCAUUGCUUCUAGAGACAAGGAGCAAAGUGCAUUUAUUAAAUGCAACAGAGGAUUGAGCAUCA
B11: chr7:90019490:90019491:+_ENSMUSG00000057706_ENSMUST00000082237|mus_mus|FALSE|FALSE (ssRNA)
RNA: GGGAGUUCUACAGUCCGACGAUCUCCGUCACAAUCGUGUGAUUAUUAAAAUAAUACAGUGUUCUUUGCCAUAAGGCCAUACUAAAAAUAAAAAGAUUUAACCCAGCUACAAAAAAGUUCACUGAACUUAAAUUAAAAUACUUGCAACAGAGGAUUGAGCAUCA
B12: chr4:107545374:107545375:+_ENSMUSG00000028613_ENSMUST00000106731|mus_hu|FALSE|FALSE (ssRNA)
RNA: GGGAGUUCUACAGUCCGACGAUCUGAUGGAUAGCCACAAAGCAUAAUCAUCUUAUUUACAAAAAACAAAUGCCCCAAAACCUAAAAAAGCCCCCCCAGCAACCAAACAUCUUCUGUAAAUAUAGUUUUUAAAUGAUGAGUAAGCAACAGAGGAUUGAGCAUCA
B13: chr14:78183846:78183847:+_ENSG00000119705_ENST00000557342|hu_hu|hu_hu_hu_mus_False|18_98 (ssRNA)
RNA: GGGAGUUCUACAGUCCGACGAUCUCUCAGAAAUCUUUCUUUCUUUUAUGUUUGAGCUCCGUGCAAAGCCUUUGCUCUUUGAGCUUGAACGUGGAUCUAUGGGAGGGAAAGCACUGUAUUUUCCUGUAAUUUUUUUUUUAAAGACAACAGAGGAUUGAGCAUCA
B14: chr7:135123436:135123437:+_ENSMUSG00000030795_ENSMUST00000077609|mus_mus|FALSE|FALSE (ssRNA)
RNA: GGGAGUUCUACAGUCCGACGAUCGCCUCCGCGACCAUUUCCACCACCCCGAUUGAAGUCAGCUCGGCGGGUAGCAAAUGAAACUUUAAUAGGAUUCCCAGAGAAUUCUUUACCAUCAAACCAGUCGAUAGCUGCUUUAGCAGACAACAGAGGAUUGAGCAUCA
B15: 18916218_18916338_822_CDS_ENSMUSG00000020160_ENSMUST00000068264|mouse|control|control (ssRNA)
RNA: GGGAGUUCUACAGUCCGACGAUCGUGCGGGUACUGAUGCGAGUGCAGAGGAGGCCCGUGGUUCAGGUGGUGGACCGGUUGCAUGGACCUGGCUGCAUGCGGGUCCCCAUACAUCGUGGAGGGGAUGCCUACUCCAUCCAUACCCAACAGAGGAUUGAGCAUCA

Biological target: T1, UNK ZnF1-3
Assay: nsRBNS (natural sequence RNA bind-n-seq); RBNS binding buffer (assumed for nsRBNS): 25 mM Tris pH 7.5, 150 mM KCl, 3 mM MgCl2, 0.01% Triton X-100, 500 ug/ml BSA, 20 U/ml SUPERase-In, 4 C; UNK is unkempt and MSI1 is Musashi-1; names of the RNAs are library labels; protein concentration not given here; high values mean tight binding

Binder | binding signal
B1 | 0.827 enrichment R
B2 | 5.48 enrichment R
B3 | 1.62 enrichment R
B4 | 3.77 enrichment R
B5 | 3.64 enrichment R
B6 | 1.03 enrichment R
B7 | 3.89 enrichment R
B8 | 8.45 enrichment R
B9 | 0.804 enrichment R
B10 | 1.11 enrichment R
B11 | 3.65 enrichment R
B12 | 2.81 enrichment R
B13 | 0.693 enrichment R
B14 | 1.3 enrichment R
B15 | 0.98 enrichment R
